± gives the standard deviation of the averaged measurements.

In one experiment the test system is IMR-90. Description: relative cell viability (ATPlite) vs untreated control (fraction); higher = less toxic. To be noted: 1 µM; 72 h. On the technique in general: ATP-based viability assays read luminescence as a measure of living cells.
For experiment [1], the system named is K562. Described as above. To be noted: 1 µM; 72 h.
Experiment [2] relates to K562. Description: relative cell viability (ATPlite) vs untreated control, with imatinib (fraction); higher = less toxic. To be noted: 1 µM; 72 h; imatinib 0.125 µM.

For `Nc1ncnc2c1c(I)cn2[C@@H]1O[C@H](CO)[C@@H](O)[C@H]1O` [5-Iodotubercidin], the relative cell viability in the experiment with IMR-90 came out at 0.745 ± 0.14; in the experiment with K562 [1], 0.715 ± 0.12; in the experiment with K562 [2] it was 0.702 ± 0.065.
Taken in the same sequence, the figures for `O=C(O)C=Cc1cc(Br)c(Br)c(Br)c1Br` [Casein Kinase II Inhibitor III, TBCA] were 0.889 ± 0.14, 0.988 ± 0.082 and 0.836 ± 0.044.
For the compound `CCCOc1ccc(/C=C2/SC(=O)NC2=O)cc1` [PIM1/2 Kinase Inhibitor VI], the relative cell viability in the experiment on IMR-90 is 0.916 ± 0.1; with K562 [1] it was 0.972 ± 0.031; in the experiment on K562 [2], 0.802 ± 0.029.
Taken in the same sequence, the figures for `COc1cc2ncnc(Nc3ccc(Oc4ccccc4)cc3)c2cc1OC` [Src Kinase Inhibitor I] were 0.956 ± 0.063, 0.839 ± 0.088 and 0.692 ± 0.05.
Taken in the same sequence, the figures for `CSc1nc(-c2ccnc(NC(C)c3ccccc3)c2)c(-c2ccc(F)cc2)[nH]1` (stereo not given) [p38 MAP Kinase Inhibitor III] were 1.03 ± 0.072, 0.909 ± 0.024 and 0.735 ± 0.038.
Taken in the same sequence, the figures for `NC(=O)c1ccc2nc(-c3ccc(Oc4ccc(Cl)cc4)cc3)[nH]c2c1` [Chk2 Inhibitor II] were 1.05 ± 0.097, 0.778 ± 0.061 and 0.681 ± 0.027.
With `O=C1NC(=O)C(c2c[nH]c3ccccc23)=C1c1c[nH]c2ccccc12` [Bisindolylmaleimide IV], the relative cell viability with IMR-90 was found to be 0.826 ± 0.14; with K562 [1], 0.936 ± 0.053; with K562 [2] it was 0.851 ± 0.024.
Taken in the same sequence, the figures for `COc1ccc(-c2cnc3c(-c4ccsc4)cnn3c2)cc1` [VEGF Receptor 2 Kinase Inhibitor IV] were 0.993 ± 0.1, 0.893 ± 0.072 and 0.726 ± 0.067.
On to `COc1cc2ncnc(Nc3ccc(O)c(Br)c3)c2cc1OC` [JAK3 Inhibitor II], for which the relative cell viability was determined as 1.01 ± 0.09 in the experiment with IMR-90, 0.815 ± 0.037 with K562 [1] and 0.717 ± 0.032 in the experiment with K562 [2].
On to `N#Cc1c(C2CCNCC2)cc(-c2c(O)cccc2OCC2CC2)nc1N` [IKK-2 Inhibitor VIII], for which the relative cell viability in the experiment on IMR-90 worked out at 1.01 ± 0.12; with K562 [1], 0.871 ± 0.048; in the experiment on K562 [2], 0.718 ± 0.021.
With `O=C(Nc1cc(C(F)(F)F)cc(C(F)(F)F)c1)c1cc(Cl)ccc1O` [IKK-2 Inhibitor V], the relative cell viability in the experiment on IMR-90 is 0.878 ± 0.28; in the experiment on K562 [1], 0.505 ± 0.03; in the experiment on K562 [2], 0.477 ± 0.011.
For the compound `Cc1ccc([N+](=O)[O-])cc1S(=O)(=O)N(C)/N=C/c1cnc2ccc(Br)cn12` [PI 3-Kα Inhibitor VIII], the relative cell viability was 0.166 ± 0.031 in the experiment on IMR-90, 0.763 ± 0.071 in the experiment on K562 [1] and 0.681 ± 0.044 with K562 [2].
Consider `CCC(=O)Nc1ccc2ncnc(Nc3cccc(Br)c3)c2c1`, for which the relative cell viability with IMR-90 turned out to be 0.982 ± 0.058; in the experiment on K562 [1], 0.903 ± 0.031; in the experiment with K562 [2] it was 0.743 ± 0.05.
On to `COc1ccc(Cl)cc1NC(=O)Nc1cc(C)nc2ccccc12` [IGF-1R Inhibitor II], for which the relative cell viability with IMR-90 amounted to 1.04 ± 0.08; in the experiment on K562 [1] it was 0.933 ± 0.014; in the experiment on K562 [2] it was 0.798 ± 0.018.
`Cc1ccc(NC2=CC(=O)c3sc(C)nc3C2=O)cc1` [Cdk4 Inhibitor III]: the relative cell viability in the experiment with IMR-90 amounted to 0.997 ± 0.032; with K562 [1], 0.782 ± 0.1; in the experiment with K562 [2], 0.685 ± 0.14.
